The AC50 is the concentration at which the activity in the assay is half-maximal.

Consider four molecules from PubChem BioAssay (EPA / NIEHS).

Inconclusive results are not listed. The source made the active and inactive calls. Rule for the calls, unless noted: active = hit-call score of the fitted dose curve at least 0.9, where 1 is the maximum; inactive = score below 0.9.

Assay [1] deals with Hypoxia-inducible factor 1-alpha (Homo sapiens) (UniProt Q16665). The experiment in a line: ATG_HIF1a_CIS: Attagene CIS-FACTORIAL HepG2 Assay for human Hypoxia Inducible Factor 1 (HIF1A) (AID 2282951). To be noted: HepG2 Attagene cis-factorial HIF1a reporter transcription; actives raise or lower the signal. The gist of the method:
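HepG2 cells transiently transfected with multiplexed cis-promoter reporter units; reporter mRNA read 24 h after dosing by RT-PCR, 6-FAM primer-extension labelling, HpaI digestion and capillary electrophoresis. Bidirectional fit versus DMSO baseline.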

Assay [2] has as its target Transcription factor Sp1 (Homo sapiens) (UniProt P08047). The experiment in a line: ATG_Sp1_CIS: Attagene CIS-FACTORIAL HepG2 Assay for human Specificity Protein 1 (Sp1) (AID 2282961). To be noted: HepG2 Sp1 cis-reporter transcription, actives raise or lower the signal. Summed up:
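HepG2 cells transiently transfected with multiple reporter transcription units driven by cis-regulatory elements; Sp1-responsive reporter mRNA measured 24 h after dosing by RT-PCR and capillary electrophoresis fluorescence, fitted bidirectionally against DMSO baseline.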

Assay [3] is described as follows: ATG_TA_CIS: Attagene CIS-FACTORIAL HepG2 Assay for human TA Basal Promoter (AID 2282964). To be noted: HepG2 Attagene CIS-factorial TA basal promoter reporter; actives raise or lower the signal. The gist of the method:
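HepG2 cells transiently transfected with multiplexed cis-promoter reporter units, dosed 24 h. Reporter mRNA measured by RT-PCR, 6-FAM labelling, HpaI digestion and capillary electrophoresis; bidirectional fit versus DMSO baseline, serving as background control.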

A short description of assay [4]: ATG_TCF_b_cat_CIS: Attagene CIS-FACTORIAL HepG2 Assay for human T-Cell-Factor with beta-catenin (TCF/b-cat) (AID 2282965). To be noted: HepG2 TCF/beta-catenin cis-reporter transcription, actives raise or lower the signal. The gist of the method: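 Endogenous TCF/LEF activity read as reporter transcript level via RT-PCR and capillary electrophoresis fluorescence in transfected HepG2, 24 h exposure; gain or loss of signal fitted against DMSO controls.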

Assay [5] can be described thus: ATG_TAL_CIS: Attagene CIS-FACTORIAL HepG2 Assay for human TAL Basal Promoter (AID 2282966).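 Note: background control endpoint measuring basal TAL promoter reporter mRNA not a specific factor.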 To be noted: HepG2 Attagene cis-factorial TAL promoter reporter; actives raise or lower the signal. Summed up: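 Endogenous transcription-factor activity is sensed in HepG2 cells through transfected cis-promoter reporter constructs. After 24 h dosing, reporter transcripts are quantified by RT-PCR and capillary electrophoresis. Gain or loss of signal is fitted relative to DMSO.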

Assay [6] is described as follows: ATG_TGFb_CIS: Attagene CIS-FACTORIAL HepG2 Assay for human Transforming Growth Factor (TGF) (AID 2282967). To be noted: HepG2 Attagene CIS TGFb reporter, mRNA transcription; actives raise or lower the signal. The gist of the method: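 HepG2 cells transiently transfected with cis-promoter-driven multiplexed reporter units; 24 h compound exposure. Reporter mRNA measured by RT-PCR, 6-FAM labeling, HpaI digestion and capillary electrophoresis; bidirectional fit versus DMSO baseline.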

Assay [7] is described as follows: ATG_VDRE_CIS: Attagene CIS-FACTORIAL HepG2 Assay for human Vitamin D Receptor Element (VDRE) (AID 2282968). To be noted: HepG2 VDRE cis-reporter transcription, actives raise or lower the signal. Summed up: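 Readout is VDRE-driven reporter mRNA reflecting endogenous factor activity in human HepG2 cells, sampled 24 h post-dose. Quantification used labelled RT-PCR products separated by capillary electrophoresis; bidirectional analysis relative to DMSO.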

For assay [8], the target named is X-box-binding protein 1 (Homo sapiens) (UniProt P17861). The assay is described as follows: ATG_Xbp1_CIS: Attagene CIS-FACTORIAL HepG2 Assay for human X-box Binding Protein 1 (XBP1) (AID 2282972). To be noted: HepG2 XBP1 cis-element reporter, Attagene multiplex; actives raise or lower the signal. The gist of the method:
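Read-out: fluorescent reporter mRNA fragments resolved by capillary electrophoresis after RT-PCR. Human HepG2 liver cells carried transfected cis-promoter reporter units and were exposed to chemicals for 24 hours. Gain or loss of signal fitted relative to DMSO baseline.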

The nature of assay [9]: ATG_M_32_TRANS: Attagene TRANS-FACTORIAL HepG2 Assay for M32 Transcription Factor (Internal Marker) (AID 2282984; active = hit-call score of the fitted dose curve at least 0.9, where 1 is the maximum). To be noted: HepG2 Attagene TRANS M32 internal marker reporter. The gist of the method:
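Internal background reporter in transfected HepG2: after 24 h chemical exposure, RNA reverse-transcribed, reporter cDNA amplified, fluorescently labelled and HpaI-cut, then sized by capillary electrophoresis. Gain of signal fitted against DMSO control.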

Assay [10] concerns the target Transcriptional activator Myb (Homo sapiens) (UniProt P10242). The assay is described as follows: ATG_Myb_CIS: Attagene CIS-FACTORIAL HepG2 Assay for human Myeloblastosis (Myb) Proto-Oncogene Transcription Factor (AID 2282986). To be noted: HepG2 Attagene CIS-FACTORIAL Myb reporter transcription; actives raise or lower the signal. Summed up: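 HepG2 cells were transiently transfected with cis-regulated multiple reporter transcription units reflecting endogenous Myb activity, then exposed to compound for 24 hours. Reporter mRNA was measured by RT-PCR with capillary electrophoresis; bidirectional fitting versus DMSO baseline.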

Assay [11] is described as follows: ATG_NFI_CIS: Attagene CIS-FACTORIAL HepG2 Assay for human Nuclear Factor I (NFI) (AID 2282989). To be noted: HepG2 cis-regulatory reporter, NFI response element transcription; actives raise or lower the signal. The gist of the method:
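HepG2 cells transiently transfected with cis-element-driven multiplexed reporter transcription units, dosed for 24 h. Reporter mRNA quantified by RT-PCR, fluorescent labelling, HpaI digestion and capillary electrophoresis; bidirectional fit versus DMSO baseline.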

The target in assay [12] is Myc proto-oncogene protein (Homo sapiens) (UniProt P01106). The experiment in a line: ATG_Myc_CIS: Attagene CIS-FACTORIAL HepG2 Assay for human Myelocytomatosis (Myc) Proto-Oncogene Transcription Factor (AID 2282990). To be noted: HepG2, Attagene cis-reporter transcription factor activity; actives raise or lower the signal. The gist of the method:
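After 24 h chemical treatment of HepG2 cells carrying multiplexed cis-regulated reporter constructs, reporter transcripts quantified by RT-PCR and capillary electrophoresis of fluorescent fragments. Gain or loss fitted against DMSO baseline.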

Assay [13] can be described thus: ATG_NRF2_ARE_CIS: Attagene CIS-FACTORIAL HepG2 Assay for human Nuclear Factor Erythroid 2 Related Factor 2 (NFR2) response to Antioxidant Response Elements (ARE) (AID 2282992). To be noted: HepG2 Attagene ARE/NRF2 reporter, transcription factor activity; actives raise or lower the signal. Summed up: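 Readout: reporter mRNA quantified by RT-PCR plus FAM-labelled primer extension, HpaI digestion and capillary electrophoresis, 24 h after dosing transfected HepG2 cells. Gain or loss of signal is fitted bidirectionally against DMSO baseline.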

A short description of assay [14]: ATG_Oct_MLP_CIS: Attagene CIS-FACTORIAL HepG2 Assay for human Octamer-Binding Transcription Factor (Oct) (AID 2282993). To be noted: HepG2 Attagene cis-factorial Oct reporter, mRNA; actives raise or lower the signal. Summed up:
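HepG2 cells transiently transfected with cis-promoter-driven multiplexed reporter transcription units, dosed for 24 h. Reporter mRNA quantified by RT-PCR, fluorescent labelling, HpaI digestion and capillary electrophoresis; bidirectional fits versus DMSO baseline.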

Assay [15] deals with Cellular tumor antigen p53 (Homo sapiens) (UniProt P04637). The assay is described as follows: ATG_p53_CIS: Attagene CIS-FACTORIAL HepG2 Assay for human p53 Transcription Factor (AID 2282994). To be noted: HepG2 p53 cis-element reporter, Attagene mRNA; actives raise or lower the signal. The gist of the method:
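Read-out: reporter mRNA by RT-PCR plus capillary electrophoresis with fluorescence detection. Human HepG2 liver cells carried transfected multi-reporter cis-element constructs, dosed 24 h. Gain or loss of signal fitted bidirectionally against DMSO control.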

The target in assay [16] is Peroxisome proliferator-activated receptor gamma (Homo sapiens) (UniProt P37231). The experiment in a line: ATG_PPARg_TRANS: Attagene TRANS-FACTORIAL HepG2 Assay for human Peroxisome Proliferator-activated Receptor-gamma (PPARg) (AID 2283007; active = hit-call score of the fitted dose curve at least 0.9, where 1 is the maximum). Summed up:
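HepG2 cells transiently transfected with multiplexed GAL4-UAS reporter units and exogenous chimeric NR-Gal4 proteins; reporter mRNA quantified after 24 h compound exposure by RT-PCR, fluorescent labelling, HpaI digestion and capillary electrophoresis; gain-of-signal fitted versus DMSO baseline.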

Assay [17] has as its target Cellular tumor antigen p53 (Homo sapiens) (UniProt P04637). The experiment in a line: TOX21_p53_BLA_p4_ratio: Tox21 HCT-116 p53 Agonism Beta-lactamase Assay, Ratio, Phase 4 (AID 2283601; active = hit-call score of the fitted dose curve at least 0.9, where 1 is the maximum). Summed up: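 Signal is the blue/green (460nm/530nm) ratio of cleaved versus uncleaved CCF4-AM substrate, read after 2 h substrate loading. Cells were HCT116 carrying the p53-responsive beta-lactamase reporter, dosed 16 h at 37C, 5% CO2; CellTiter-Glo measured in parallel.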

The target of assay [18] is Aryl hydrocarbon receptor (Homo sapiens) (UniProt P35869). The experiment in a line: ATG_Ahr_CIS: Attagene CIS-FACTORIAL HepG2 Assay for human Aryl Hydrocarbon Receptor (Ahr) (AID 2282930). To be noted: HepG2 AhR cis-factorial reporter transcription; actives raise or lower the signal. The gist of the method:
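Reporter mRNA levels, quantified by RT-PCR and fluorescent capillary electrophoresis, reflect endogenous AhR transcriptional activity in HepG2 cells carrying transfected cis-promoter reporter constructs. Readout at 24 h post-dose; gain or loss fitted against DMSO baseline.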

Assay [19] can be described thus: ATG_GRE_CIS: Attagene CIS-FACTORIAL HepG2 Assay for human Glucocorticoid Response Elements (GRE) (AID 2282947). To be noted: HepG2 GRE cis-reporter, Attagene multiplex mRNA; actives raise or lower the signal. The gist of the method:
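Reporter transcripts read by RT-PCR with capillary electrophoresis fluorescence after a 24 h chemical exposure of HepG2 cells transiently transfected with multiple cis-element reporter units. Gain or loss fitted against DMSO.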

For assay [20], the target named is Signal transducer and activator of transcription 3 (Homo sapiens) (UniProt P40763). The experiment in a line: ATG_STAT3_CIS: Attagene CIS-FACTORIAL HepG2 Assay for human Signal Transducer and Activator of Transcription 3 (STAT3) (AID 2282963). To be noted: HepG2, Attagene cis-factorial STAT3 reporter transcription; actives raise or lower the signal. The gist of the method: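 Readout is reporter transcript quantified by RT-PCR and capillary electrophoresis, with 6-FAM primer extension and HpaI digestion. Total RNA is taken 24 h after dosing transiently transfected HepG2 carrying cis-regulated reporter units. Bidirectional fit against DMSO.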
Signal transducer and activator of transcription 3 (Homo sapiens), sequence (P40763 whole entry, looked up): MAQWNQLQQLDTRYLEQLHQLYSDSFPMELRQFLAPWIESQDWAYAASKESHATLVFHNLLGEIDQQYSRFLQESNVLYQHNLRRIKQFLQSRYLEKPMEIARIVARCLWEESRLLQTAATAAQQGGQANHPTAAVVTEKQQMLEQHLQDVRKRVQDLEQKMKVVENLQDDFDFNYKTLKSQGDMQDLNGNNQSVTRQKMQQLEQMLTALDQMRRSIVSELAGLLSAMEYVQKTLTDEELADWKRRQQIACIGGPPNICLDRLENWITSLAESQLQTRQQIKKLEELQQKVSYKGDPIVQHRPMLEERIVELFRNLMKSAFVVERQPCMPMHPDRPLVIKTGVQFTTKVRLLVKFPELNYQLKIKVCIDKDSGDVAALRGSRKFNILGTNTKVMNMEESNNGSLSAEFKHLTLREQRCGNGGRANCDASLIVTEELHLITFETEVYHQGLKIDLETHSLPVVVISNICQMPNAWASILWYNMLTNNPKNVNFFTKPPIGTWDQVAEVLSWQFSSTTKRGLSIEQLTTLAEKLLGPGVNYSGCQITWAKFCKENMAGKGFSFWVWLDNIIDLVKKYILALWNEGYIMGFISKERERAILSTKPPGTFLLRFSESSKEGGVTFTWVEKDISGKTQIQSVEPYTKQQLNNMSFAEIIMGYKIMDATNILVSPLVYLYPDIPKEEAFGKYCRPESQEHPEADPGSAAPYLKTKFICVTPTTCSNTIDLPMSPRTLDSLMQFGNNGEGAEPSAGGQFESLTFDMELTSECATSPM

X-box-binding protein 1 (Homo sapiens), sequence (P17861 whole entry, looked up, the tested form may be a part): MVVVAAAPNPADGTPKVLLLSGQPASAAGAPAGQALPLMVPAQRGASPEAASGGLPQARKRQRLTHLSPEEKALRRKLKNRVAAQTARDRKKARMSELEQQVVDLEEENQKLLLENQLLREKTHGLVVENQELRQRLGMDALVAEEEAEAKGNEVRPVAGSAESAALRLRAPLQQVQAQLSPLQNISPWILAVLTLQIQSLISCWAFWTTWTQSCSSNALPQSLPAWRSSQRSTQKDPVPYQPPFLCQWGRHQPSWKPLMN
Transcription factor Sp1 (Homo sapiens), sequence (P08047 whole entry, looked up): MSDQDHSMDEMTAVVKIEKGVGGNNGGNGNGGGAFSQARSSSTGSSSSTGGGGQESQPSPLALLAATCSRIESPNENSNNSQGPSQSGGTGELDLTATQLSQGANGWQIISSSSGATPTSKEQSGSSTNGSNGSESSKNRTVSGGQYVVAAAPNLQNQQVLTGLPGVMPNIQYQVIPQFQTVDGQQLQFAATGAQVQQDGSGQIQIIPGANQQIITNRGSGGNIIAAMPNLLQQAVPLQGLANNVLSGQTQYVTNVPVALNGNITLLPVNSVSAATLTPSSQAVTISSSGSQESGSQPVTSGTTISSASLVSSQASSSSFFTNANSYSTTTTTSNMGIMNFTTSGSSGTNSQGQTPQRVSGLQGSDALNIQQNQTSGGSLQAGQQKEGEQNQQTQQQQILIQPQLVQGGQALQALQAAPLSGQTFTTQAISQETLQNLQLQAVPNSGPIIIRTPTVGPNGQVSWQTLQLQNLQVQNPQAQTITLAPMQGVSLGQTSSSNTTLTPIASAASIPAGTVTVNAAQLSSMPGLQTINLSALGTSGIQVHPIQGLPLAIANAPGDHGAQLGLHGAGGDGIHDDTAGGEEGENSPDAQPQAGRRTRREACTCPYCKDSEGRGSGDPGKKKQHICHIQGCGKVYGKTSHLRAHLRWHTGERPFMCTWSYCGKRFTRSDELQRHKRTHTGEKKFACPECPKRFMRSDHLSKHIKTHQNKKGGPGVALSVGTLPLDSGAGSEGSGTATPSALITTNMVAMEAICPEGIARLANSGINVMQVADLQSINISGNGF
Hypoxia-inducible factor 1-alpha (Homo sapiens), sequence (Q16665 whole entry, looked up): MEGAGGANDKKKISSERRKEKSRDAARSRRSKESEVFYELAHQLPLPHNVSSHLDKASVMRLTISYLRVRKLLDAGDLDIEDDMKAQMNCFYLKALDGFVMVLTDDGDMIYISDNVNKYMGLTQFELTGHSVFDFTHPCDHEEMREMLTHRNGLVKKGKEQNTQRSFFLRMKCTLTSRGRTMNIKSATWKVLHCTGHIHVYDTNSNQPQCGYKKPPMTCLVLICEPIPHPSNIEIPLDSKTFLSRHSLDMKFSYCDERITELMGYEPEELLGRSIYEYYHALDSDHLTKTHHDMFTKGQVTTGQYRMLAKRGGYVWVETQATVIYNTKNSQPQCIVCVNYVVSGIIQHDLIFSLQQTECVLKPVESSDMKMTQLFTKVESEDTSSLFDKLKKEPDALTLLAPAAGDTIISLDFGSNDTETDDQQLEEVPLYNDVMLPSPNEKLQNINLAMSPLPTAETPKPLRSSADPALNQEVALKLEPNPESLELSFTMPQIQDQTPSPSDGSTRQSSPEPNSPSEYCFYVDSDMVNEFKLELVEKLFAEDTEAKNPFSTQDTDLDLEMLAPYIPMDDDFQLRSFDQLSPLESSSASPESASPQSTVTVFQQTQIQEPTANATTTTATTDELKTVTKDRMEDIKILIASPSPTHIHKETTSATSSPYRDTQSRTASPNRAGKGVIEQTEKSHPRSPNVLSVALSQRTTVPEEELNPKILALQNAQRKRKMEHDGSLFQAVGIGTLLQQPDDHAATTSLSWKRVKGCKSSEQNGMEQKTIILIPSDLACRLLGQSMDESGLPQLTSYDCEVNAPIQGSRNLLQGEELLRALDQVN
Aryl hydrocarbon receptor (Homo sapiens), sequence (P35869 whole entry, looked up): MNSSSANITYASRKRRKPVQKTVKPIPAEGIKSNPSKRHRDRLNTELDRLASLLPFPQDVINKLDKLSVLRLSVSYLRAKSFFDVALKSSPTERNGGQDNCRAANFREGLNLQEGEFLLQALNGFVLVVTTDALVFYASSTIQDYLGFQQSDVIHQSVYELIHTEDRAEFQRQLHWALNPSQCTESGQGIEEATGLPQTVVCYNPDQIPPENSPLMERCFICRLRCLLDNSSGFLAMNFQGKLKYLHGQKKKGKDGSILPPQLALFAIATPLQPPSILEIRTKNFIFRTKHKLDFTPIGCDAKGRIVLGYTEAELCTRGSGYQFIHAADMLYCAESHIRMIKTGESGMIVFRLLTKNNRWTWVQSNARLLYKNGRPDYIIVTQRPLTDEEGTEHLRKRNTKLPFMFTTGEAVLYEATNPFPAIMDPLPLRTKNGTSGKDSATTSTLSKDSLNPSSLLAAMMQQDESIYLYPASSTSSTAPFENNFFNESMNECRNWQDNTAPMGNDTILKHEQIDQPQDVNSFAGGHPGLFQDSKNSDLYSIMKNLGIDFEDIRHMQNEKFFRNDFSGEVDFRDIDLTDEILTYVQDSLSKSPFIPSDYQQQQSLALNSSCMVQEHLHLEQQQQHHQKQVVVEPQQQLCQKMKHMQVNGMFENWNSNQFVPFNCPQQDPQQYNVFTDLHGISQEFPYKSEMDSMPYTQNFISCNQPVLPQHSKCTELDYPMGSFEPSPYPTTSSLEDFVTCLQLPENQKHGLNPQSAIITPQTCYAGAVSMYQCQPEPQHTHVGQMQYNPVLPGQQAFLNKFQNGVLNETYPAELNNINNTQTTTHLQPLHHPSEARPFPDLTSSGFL
Peroxisome proliferator-activated receptor gamma (Homo sapiens), sequence (P37231 whole entry, looked up, the tested form may be a part): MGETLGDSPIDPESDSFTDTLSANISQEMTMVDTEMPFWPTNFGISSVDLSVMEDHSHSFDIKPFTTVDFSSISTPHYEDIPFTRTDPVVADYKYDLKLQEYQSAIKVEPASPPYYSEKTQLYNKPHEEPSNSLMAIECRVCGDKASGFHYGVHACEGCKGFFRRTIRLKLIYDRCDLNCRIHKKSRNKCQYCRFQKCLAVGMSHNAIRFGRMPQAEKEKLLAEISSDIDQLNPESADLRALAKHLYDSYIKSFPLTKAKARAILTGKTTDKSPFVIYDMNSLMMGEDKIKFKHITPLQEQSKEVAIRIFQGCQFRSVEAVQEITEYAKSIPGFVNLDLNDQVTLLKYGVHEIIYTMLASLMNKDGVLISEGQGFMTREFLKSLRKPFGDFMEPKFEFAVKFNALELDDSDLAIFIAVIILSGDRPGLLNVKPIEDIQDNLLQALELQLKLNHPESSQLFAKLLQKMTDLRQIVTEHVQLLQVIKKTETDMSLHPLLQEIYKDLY
Cellular tumor antigen p53 (Homo sapiens), sequence (P04637 whole entry, looked up): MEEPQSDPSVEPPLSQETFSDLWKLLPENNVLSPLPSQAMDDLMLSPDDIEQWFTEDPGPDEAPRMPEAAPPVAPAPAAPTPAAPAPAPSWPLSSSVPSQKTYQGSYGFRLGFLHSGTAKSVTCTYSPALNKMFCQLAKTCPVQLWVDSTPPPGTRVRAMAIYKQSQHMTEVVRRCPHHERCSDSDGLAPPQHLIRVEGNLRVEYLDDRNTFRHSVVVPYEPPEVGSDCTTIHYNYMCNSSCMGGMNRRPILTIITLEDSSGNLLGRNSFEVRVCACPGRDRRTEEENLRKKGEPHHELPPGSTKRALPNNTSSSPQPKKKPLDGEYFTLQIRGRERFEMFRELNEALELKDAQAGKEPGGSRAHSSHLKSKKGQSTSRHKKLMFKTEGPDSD
Myc proto-oncogene protein (Homo sapiens), sequence (P01106 whole entry, looked up, the tested form may be a part): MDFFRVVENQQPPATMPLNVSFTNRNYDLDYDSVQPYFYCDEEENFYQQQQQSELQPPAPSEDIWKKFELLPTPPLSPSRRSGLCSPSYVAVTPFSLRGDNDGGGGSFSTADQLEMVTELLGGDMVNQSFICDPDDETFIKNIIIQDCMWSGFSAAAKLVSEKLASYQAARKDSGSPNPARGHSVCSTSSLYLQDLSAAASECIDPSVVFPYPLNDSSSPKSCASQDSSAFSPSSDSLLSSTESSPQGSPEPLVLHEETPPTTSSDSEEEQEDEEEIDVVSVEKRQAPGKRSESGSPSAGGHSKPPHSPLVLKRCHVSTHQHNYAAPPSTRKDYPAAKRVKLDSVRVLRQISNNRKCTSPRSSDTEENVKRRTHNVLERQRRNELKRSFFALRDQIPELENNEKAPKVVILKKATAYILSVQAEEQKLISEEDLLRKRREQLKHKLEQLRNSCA

As to `CC=Cc1ccc2c(c1)OCO2`, the outcome in [1], in assay [2], in [3], in assay [5], in assay [7] and in assay [8] was inactive. Also, the call in assay [9], in [10], in assay [11], in [12], in assay [13] and in assay [14] was inactive. Moreover, the result in [15], in [16] and in [17] was inactive. Further, the AC50 was 80.8 µM (active) in assay [4] and 0.0749 µM (active) in [6].

Regarding `O=C(O)c1cc[c]([Hg][Cl])cc1`, the outcome in [18], in assay [19], in [1], in assay [20], in assay [3] and in assay [4] was inactive. The result in assay [5], in assay [6], in assay [7], in assay [12] and in [17] was inactive. For the same molecule, the AC50 in assay [8] was 7.19 µM (active); in [11], 11.1 µM (active); in assay [13], 11.1 µM (active); in assay [14], 6.74 µM (active); in assay [15], 7.47 µM (active); in assay [16], 44.6 µM (active).

In the case of `C=CC(=O)OCCCCOC(=O)C=C`, the result in assay [18], in assay [20], in assay [5], in assay [6], in assay [8] and in assay [9] was inactive. Also, the result in assay [10], in assay [11], in assay [12] and in assay [17] was inactive. Also, the concentration at half-maximal activity (AC50) in [19] was 70.5 µM (active); in assay [1], 63.6 µM (active); in assay [2] it was 26 µM (active); in assay [4], 60.4 µM (active); in assay [7] it was 33.5 µM (active); in [13], 24.6 µM (active). The AC50 is 37.7 µM (active) in [14], 163 µM (active) in [15] and 2.14 µM (active) in assay [16].

For the molecule `C#CC1(O)CCCCC1`, the call in assay [18], in assay [1], in assay [2], in assay [20], in [3] and in assay [4] was inactive. Also, the call in assay [5], in [6], in assay [8], in [9], in [10] and in assay [11] was inactive. Further, the molecule was called inactive in assay [12], in assay [13], in [14], in assay [15] and in [17].
